TRPML1 blocker: inhibitors of human TRPML1 channel; TRPML1-inducible cells, Ca2+ dye fluorescence, FDSS; active compounds read low; inhibition of EC80 agonist-evoked calcium signal; hit rate 0.02% among 390,000; activity change, negative = inhibition, % (no concentration beside the values); in the data active = activity change below about -50%; inconclusive = between about -30% and that limit;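 note: stimulus is agonist 54-4 at its EC80 concentration; % is set by controls: 0 for no effect and ±100 for the full control effect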
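Calcium fluorescence in TRPML1-DL cells induced overnight with Tet: a 110 s read after compound pin addition, then a 110 s antagonist read after challenge with 54-4 at 4 uM final (EC80).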
RGS4 inhibitor: inhibitors of human regulator of G protein signaling 4. P49798. Transcreener GDP fluorescence polarization, RGS4-accelerated GTP hydrolysis. Potency, µM (titrated, usually from 114 µM), without a hit: at the highest dose activity change, negative = inhibition, most hits filed as inhibitors. hit rate 0.039% among 390,000; note: potency is the fitted concentration of half-maximal effect; % is set by controls: 0 for no effect and ±100 for the full control effect; nearly all actives have a fitted effect of over 75% in size
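MLSMR compounds (23 nl, pin-transferred) preincubated 10 min at room temperature with a 500nM (2x) first reagent, then RGS4 at 900nM (2x) plus Transcreener GDP mix added; fluorescence polarization (620/688 nm) read before and after 90 min at 30 °C.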
TRPML1 agonist: human mucolipin-1 channel agonism; Q9GZU1; TRPML1-expressing cells, Ca2+ dye fluorescence, FDSS; activation, % (concentration not given with the values); hit rate 0.12% among 410,000; AID 624414; in the data active = activation above about 50%; inconclusive = mostly about 30% to 49%; note: 0% is about no effect
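In this qHTS format, compounds were pin-transferred onto Ca8-dye-loaded TRPML1-DL cells induced with Tet overnight, and intracellular Ca2+ fluorescence was recorded kinetically for 110 s after a 10 s baseline. A subsequent 4uM final 54-4 (EC80) addition followed by a second 110 s read served as the antagonist phase.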
TRPV1 agonist: agonists of human vanilloid receptor 1 (TRPV1); TRPV1-expressing cells, Fluo-8 calcium influx, agonist mode; activation, % at 8.33 µM; Q8NER1; hit rate 0.19% among 320,000; in the data active = activation above about 80%; inconclusive = between about 30% and that limit; note: 0% is about no effect
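TRPV1-expressing cells were cultured overnight at 35.5C and loaded with Fluo-8 calcium dye for 40 to 90 min at room temperature. After a 10 s baseline, compound was added and calcium influx was read kinetically for 3 min (ex 480/em 520 nm).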
AT treatment: potential ataxia-telangiectasia treatments restoring KAP-1 phosphorylation; F2112 A-T fibroblasts, KAP-1 phosphorylation AlphaLISA; neocarzinostatin DNA damage 30 min before lysis; Potency, µM (series often up to 57.5 µM), for the others: top-dose activation, hits mostly activators; hit rate 0.19% among 320,000; note: potency is the fitted concentration of half-maximal effect; % of control where 0% means no effect; nearly all actives have a fitted effect of over 45% in size
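hTERT-immortalized A-T patient fibroblasts (F2112), 500 cells/well in OPTI-MEM, 1% FBS, got compounds for 60 min, then NCS for 30 min at 37C. Lysates were then assayed for phospho-KAP-1 by AlphaLISA (anti-pKAP1 donor, anti-KAP1 acceptor beads), 6 hr at 25C.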
TRPV1 PAM: human TRPV1 potentiation; hit rate 0.02% among 320,000; TRPV1-expressing cells, Fluo-8 calcium influx, capsaicin EC20 potentiation; potentiation, % at 8.33 µM; AID 540277; Q8NER1; in the data active = potentiation above about 80%; inconclusive = between about 30% and that limit; note: 0% is about no effect
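Fluo-8 calcium influx in TRPV1-expressing cells, kinetic read (ex 480/em 520 nm). Compound added and read 3 min for agonist activity, followed by capsaicin at EC20 final and 2 min further read for enhancement.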
An asterisk follows results filed as active; ? = inconclusive; nt = not tested or not shown; ! = not active in a repeat; [ ] = another dose, or the depositor's remark. Most compounds without a hit are left out; they make up all but 0.5% or so of the library. Unless noted, calls come from the whole dose curve; as a rule, active = well fitted curve in the direction sought with a large enough effect; inconclusive = small, poorly fitted or top-dose-only effect, or another doubt; inactive = no such curve, though single readings can be large; an effect the other way counts as inactive or inconclusive.

SMILES	TRPML1 blocker	RGS4 inhibitor	TRPML1 agonist	TRPV1 agonist	AT treatment	TRPV1 PAM
COc1ccc(NC(=S)N2CCN(c3ccc([N+](=O)[O-])cc3)CC2)cc1OC	21	25%	0	2	1%	4
C=CC(=O)c1ccc(CCCCCC)cc1	nt	2.7µM*	nt	nt	nt	nt
CN(C)c1ccc(/C=C/c2ccc3ccccc3n2)cc1	-11	0%	52*!	26	30%	14
CC(C)c1ccc(N=Cc2c(O)c3ccccc3oc2=O)cc1	nt	9%	nt	83*	1%	-7
COc1ccc(NS(=O)(=O)c2cc(NC(=O)c3cnc(C)cn3)ccc2N2CCCCC2)cc1	45	-35%	0	90*	6%	-3
CC(C)(C)c1ccc(C(=O)Nc2ccc(C=C(C#N)C#N)cc2)cc1	14	?	0	89*	3%	-16
Fc1ccccc1CNC(=S)NCc1ccc(Cl)cc1	23	-11%	0	84*	4%	9
Cn1cc(S(=O)(=O)Nc2ccc(OC(F)(F)F)cc2)c(=O)n(C)c1=O	6	5%	0	2	13µM*	-16
CCOC(=O)N1CCC(N2C(=O)c3ccccc3C2Nc2ccc3c(C)cc(=O)oc3c2)CC1 (stereo unspecified)	14	-6%	1	-4	40µM*	14
Cc1ccsc1C(C(=O)NCc1ccccc1)N(C(=O)c1csnn1)c1ccccc1 (stereo unspecified)	19	-6%	-1	15	-2%	-6
COc1ccc(-c2c3c(=O)n(C)c(=O)n(C)c3cn2-c2ccc(O)cc2)cc1	13	-22%	1	5	32µM*	-7
COc1ccc(S(=O)(=O)N2CCN(C(=O)c3cc(-c4ccccc4OC)n[nH]3)CC2)cc1	2	-9%	2	82*	8%	17
Cc1cccn2c(=O)c3cc(C(=O)NC4CCCCC4)c(=N)n(CCN4CCOCC4)c3nc12	nt	-15%	nt	2	16µM*	?
COc1cccc(NC(=O)CC2S/C(=N\S(=O)(=O)c3ccccc3)N(c3ccccc3)C2=O)c1 (stereo unspecified)	-10	5%	0	2	-2%	-2
CCc1cc(=O)oc2cc(OCC(=O)NCCCN3CCCC3=O)ccc12	-8	16%	-1	0	16%	-1
CCC(=O)c1cc2c(cc1NC(=O)C(C)C)OCCO2	-9	10%	1	7	2%	-11
O=C1c2cccc3c(N4CCCCC4)ccc(c23)C(=O)N1c1ccc(O)cc1	15	-37%	?	?	6%	-3
Cc1cc(NC(=O)CSc2nc(Cc3ccc(O)cc3)c(C)[nH]2)no1	-54*	-3%[56.9 µM]	1	-13	-9%	7
C=CCn1c(C)c(C(C)=O)cc(NC(=O)c2ccccc2)c1=O	-5	-13%	1	4	3%	-21
C#CCOCCOCCOCCNc1nc(N2CCN(C(=O)[C@H]([C@@H](C)CC)n3cc([C@@H](N)CO)nn3)CC2)nc(N2CCN(C(=O)[C@H]([C@@H](C)CC)n3cc([C@@H](N)CO)nn3)CC2)n1	nt	nt	nt	3	40µM*	28
COCCn1nnnc1C(c1ccc(OC)cc1OC)N1CCN(c2ccccc2)CC1 (stereo unspecified)	-17	-10%	0	0	1%	23
Cc1cc(C)c(C(=O)N2CCCC(Nc3ccc(F)cc3)C2)o1 (stereo unspecified)	10	-9%	1	83*	-3%	-6
CC(C)(C)C(=O)Nc1ccc(-c2nc3ccc(NC(=O)C(C)(C)C)cc3[nH]2)cc1	10	-3%	2	nt	nt	nt
CCCCCCCCCC[n+]1ccc(/C=C/c2c[nH]c3ccccc23)cc1	nt	nt	68*	nt	nt	nt
COc1ccc(Cc2nnc(C(=O)NCCCN3CCN(c4ccccc4F)CC3)o2)cc1OC	-8	17%	0	nt	nt	nt
SMILES	TRPML1 blocker	RGS4 inhibitor	TRPML1 agonist	TRPV1 agonist	AT treatment	TRPV1 PAM
Cc1cc(N2CCCCC2)nc(N)n1	-10	10%[11.4 µM]	56*	18	5%	-9
Cc1ccc(C2/C(=C(\O)c3c(C)nc4ccccn34)C(=O)C(=O)N2CCN(C)C)o1 (stereo unspecified)	-56*	-11%	0	2	-4%	-5
O=S(=O)(Nc1ccc(-c2nc3cccnc3s2)cc1)c1cc(F)ccc1F	4	-2%	-1	-1	13µM*	-7
CN(C)c1ccc(/C=C/c2ncnc3ccccc23)cc1	nt	nt	82*	nt	nt	nt
COc1ccc(NC(=O)c2ccc3c(c2)CCN3S(=O)(=O)c2ccccc2)cc1	9	-15%	0	?	3%	4
CCN1C(=O)CSc2ccc(C(=O)NCc3ccccc3)cc21	0	-17%	-2	1	-2%	0
CCCCCOC(=O)Cc1c(O)c2ccccc2n(C)c1=O	-4	-22%	-1	-2	3%	1
Cc1ccc(CN2CCN(Cc3ccon3)CC2CCO)cc1 (stereo unspecified)	6	9%	1	-4	3%	4
O=C(c1cc(COc2ccc(F)cc2Cl)on1)N1CCCCCC1	7	-30%	0	25	0%	-13
CCCOc1ccc(C(=O)NNC(=S)NC(=O)c2ccccc2)cc1	-13	-13%	0	21	4%	-25
CC(C)(C)c1ccc(C(=O)Nc2ccc3c(c2)C(=O)NC3=O)cc1	-5	10%	0	86*	5%	-11
S=C1NC[C@H](c2ccccc2)N1CCCCC1CCCCC1	15	3%	0	7	35µM*	-2
CNC(=S)N(CCc1c(C)[nH]c2ccc(Cl)cc12)Cc1cccnc1	-1	22%	0	-1	0.89µM*	5
CCOC(=O)[C@H]1[C@H]2COc3ccc(Br)cc3[C@@H]2N2C(=O)c3cc(F)c(F)cc3NC(=O)[C@@]12C	4	13%	2	84*	15%	?
O=C(/C=C/c1c(F)cccc1Cl)Nc1cccnc1	nt	-8%	nt	?	-9%	-5
COc1ccc(CC(=O)Nc2cc(S(=O)(=O)N3CCCCC3)ccc2C)cc1OC	7	-6%	0	9	-1%	4
COc1cc(C=C(c2nc3ccccc3s2)c2nc3ccccc3s2)ccc1O	26	-9%	0	2	0%	23
C[C@@H](C(=O)N1CCN(C(=O)OC(C)(C)C)CC1)n1cc(-c2cn([C@@H](C)C(=O)N3CCN(C(=O)OC(C)(C)C)CC3)nn2)nn1	nt	nt	nt	-6	22µM*	?
COc1ccc2nc(N3CCCCC3)c(C#N)cc2c1	-12	20%	62*	-1	20µM*	7
Cc1cc(C)c2c(=O)c3c(oc2c1)C(=O)N(CCO)C3c1cccc(O)c1 (stereo unspecified)	-56*	46%[11.4 µM]	0	-1	4%	-11
O=C(O)C1C2CCC(O2)C1C(=O)Nc1ccc(Br)cc1F (stereo unspecified)	-8	4%	-1	nt	nt	nt
